Measurements: paper PMC5540273 (PLoS ONE, 2017)

Experiments:
Conditions in all cases: concentration: 1 μM, replicates: in singlicate; n = 1
DAPK2 = test system: DAPK2
DAPK3 = test system: DAPK3
DCAMKL1 = test system: T1, DCAMKL1
T1 construct: gene DCLK1

DCAMKL2 = test system: T2, DCAMKL2
T2 construct: gene DCLK2

DCAMKL3 = test system: T3, DCAMKL3
T3 construct: gene DCLK3

DDR1 = test system: DDR1
DDR2 = test system: DDR2
DLK = test system: T4, DLK
T4 construct: gene MAP3K12

DMPK2 = test system: T5, DMPK2
T5 construct: gene CDC42BPG

DMPK = test system: DMPK
DRAK1 = test system: T6, DRAK1
T6 construct: gene STK17A

DRAK2 = test system: T7, DRAK2
T7 construct: gene STK17B

DYRK1A = test system: DYRK1A
DYRK1B = test system: DYRK1B
DYRK2 = test system: DYRK2
EGFR = test system: EGFR
EIF2AK1 = test system: EIF2AK1
EPHA1 = test system: EPHA1
EPHA2 = test system: EPHA2
EPHA3 = test system: EPHA3
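Further: KINOMEscan kinase panel screen.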

| SMILES | %Inh (DAPK2) [%] | %Inh (DAPK3) [%] | %Inh (DCAMKL1) [%] | %Inh (DCAMKL2) [%] | %Inh (DCAMKL3) [%] | %Inh (DDR1) [%] | %Inh (DDR2) [%] | %Inh (DLK) [%] | %Inh (DMPK2) [%] | %Inh (DMPK) [%] | %Inh (DRAK1) [%] | %Inh (DRAK2) [%] | %Inh (DYRK1A) [%] | %Inh (DYRK1B) [%] | %Inh (DYRK2) [%] | %Inh (EGFR) [%] | %Inh (EIF2AK1) [%] | %Inh (EPHA1) [%] | %Inh (EPHA2) [%] | %Inh (EPHA3) [%] |
| --- | --- | --- | --- | --- | --- | --- | --- | --- | --- | --- | --- | --- | --- | --- | --- | --- | --- | --- | --- | --- |
| COC(=O)c1c(-c2ccccc2)c2cc(OC)ccc2c(=O)n1Cc1ccccc1 | 2 | 6 | 12 | 7 | 0 | 81 | 50 | 9 | 0 | 0 | 0 | 22 | 0 | 12 | 0 | 0 | 5 | 0 | 3 | 9 |
| O=C1NC(=O)C(N2CCc3ccccc32)=C1c1ccccc1Cl [SB-373598] | 23 | 4 | 10 | 0 | 11 | 12 | 14 | 0 | 12 | 26 | 0 | 0 | 18 | 0 | 6 | 25 | 0 | 10 | 27 | 12 |
| Cn1ccc2ncnc(Oc3ccc(Nc4nc5ccccc5[nH]4)cc3)c21 | 0 | 3 | 0 | 0 | 0 | 0 | 16 | 0 | 0 | 0 | 0 | 2 | 0 | 5 | 0 | 0 | 0 | 0 | 0 | 2 |
| Fc1cccc(COc2nnc(-c3ccc4c(c3)CCO4)o2)c1 | 0 | 0 | 9 | 0 | 0 | 0 | 12 | 0 | 0 | 0 | 6 | 33 | 44 | 65 | 3 | 6 | 0 | 0 | 0 | 0 |
| CC(=O)Nc1nc2cnc(Nc3cc(NC(=O)c4cccc(CCC#N)c4)ccc3C)nc2s1 | 6 | 8 | 12 | 13 | 12 | 100 | 86 | 0 | 3 | 12 | 0 | 0 | 0 | 42 | 0 | 6 | 21 | 0 | 34 | 0 |
| Cc1cccc(-c2nc(Nc3ccc4[nH]ncc4c3)c3ccccc3n2)n1 [GW857175] | 20 | 28 | 0 | 14 | 0 | 39 | 17 | 0 | 72 | 4 | 13 | 10 | 24 | 11 | 40 | 0 | 5 | 12 | 1 | 0 |
| Cc1ccc(NC(=O)Nc2cccc(Cl)c2)cc1-c1ccc(C(=O)Nc2ccncc2)cc1 [GSK1398468] | 0 | 22 | 17 | 0 | 0 | 99.7 | 72 | 25 | 8 | 0 | 0 | 0 | 1 | 21 | 0 | 24 | 0 | 6 | 3 | 0 |
